Reference: PubChem BioAssay AID504447 (The Scripps Research Institute Molecular Screening Center, 2011)
Results with a measured potency or affinity are listed apart.

Target: Peroxisome proliferator-activated receptor gamma (Homo sapiens) (UniProt P37231)
Assay: PPARg partial agonists, dose response, cell-based, luminescence, assay provider (AID 504447)
Details: cell-based PPARg reporter, luciferase luminescence, partial agonism; series mostly up to 5 µM; fold change activation: at the top concentration; call rule not given here

Sequence of Peroxisome proliferator-activated receptor gamma (Homo sapiens) (P37231 whole entry, looked up): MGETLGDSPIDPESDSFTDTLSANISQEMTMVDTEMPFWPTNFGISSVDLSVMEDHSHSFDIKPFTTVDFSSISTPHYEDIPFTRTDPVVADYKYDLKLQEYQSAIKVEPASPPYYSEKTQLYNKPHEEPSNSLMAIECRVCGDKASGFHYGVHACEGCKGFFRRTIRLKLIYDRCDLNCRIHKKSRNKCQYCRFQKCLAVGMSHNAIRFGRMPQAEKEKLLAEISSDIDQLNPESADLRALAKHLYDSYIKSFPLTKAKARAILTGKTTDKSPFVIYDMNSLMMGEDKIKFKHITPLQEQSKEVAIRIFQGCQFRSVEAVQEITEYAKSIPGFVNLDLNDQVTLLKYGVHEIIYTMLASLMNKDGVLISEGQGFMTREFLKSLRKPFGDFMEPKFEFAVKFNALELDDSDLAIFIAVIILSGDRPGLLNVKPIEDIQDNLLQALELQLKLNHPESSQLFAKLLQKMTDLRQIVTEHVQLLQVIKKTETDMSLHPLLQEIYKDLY

Fold change activation, inactive:
CN(CCNC(=O)C1CCCN(c2ncnc3c2nc2n3CCCCC2)C1)Cc1ccccc1 (stereo not drawn) 0.92 fold
O=C(COc1coc(CN2CCc3ccccc3C2)cc1=O)Nc1ccc(F)cc1F 1.06 fold
O=C(Nc1c(C(=O)Nc2ccc3c(c2)OCCO3)cnn1-c1ccccc1Cl)c1ccco1 1.34 fold
CCOc1cc(N2CCOCC2)c(OCC)cc1NC(=O)c1ccc2ccccc2n1 1.26 fold
COc1cc(C2/C(=C(/O)c3ccc(F)cc3)C(=O)C(=O)N2CCCC(=O)O)ccc1O (stereo not drawn) 0.97 fold
O=C(CSc1nc(=O)n(CCCN2CCOCC2)c2c1CCC2)Nc1cccc(F)c1 1.04 fold
Cc1cccc(NC(=O)CN2C(=O)/C(=C3\SC(=S)N(CC4CCCO4)C3=O)c3ccccc32)c1 (stereo not drawn) 1.07 fold
COc1ccccc1NC(=O)C(=O)c1cn(CC(=O)N2CCOCC2)c2ccccc12 1.03 fold
O=C(O)CCN1C(=O)/C(=C/c2ccccc2)SC1=S 0.99 fold
O=C(O)COc1ccccc1/C=C1\SC(=S)N(NC(=O)c2ccccc2O)C1=O 1.01 fold
Cc1ccc2nc(N3C(=O)C(O)=C(C(=O)c4ccco4)C3c3cccc(O)c3)sc2c1 (stereo not drawn) 1.17 fold
Cc1ccc(-c2nnc(Nc3ccc(O)cc3)c3ccccc23)cc1S(=O)(=O)NCCO 1.09 fold
O=C(NC(Cc1ccccc1)C(=O)N1CCN(c2ccccc2O)CC1)c1ccccc1 (stereo not drawn) 0.99 fold
O=C(CSc1nnc(Cc2cc(=O)[nH]c(=O)[nH]2)n1-c1ccc(Cl)cc1)N1CCc2ccccc21 1.03 fold
O=C(CNC(=O)c1nc[nH]c1C(=O)N1CCc2ccccc2C1)OCc1ccccc1 1.01 fold
O=c1c2cn(Cc3ccc(F)cc3)c3ccccc3c-2nn1Cc1ccc(F)cc1 1.04 fold
COCCn1cnc2c1c(=O)n(Cc1cc(C(C)=O)ccc1OC)c(=O)n2Cc1ccccc1 1.14 fold
Cc1ccc2[nH]c(=O)c(CN(Cc3cccs3)Cc3nnnn3CC3CCCO3)cc2c1 (stereo not drawn) 1.02 fold
COc1ccc(CN(Cc2ccccn2)C(=O)CN2C(=O)C(C)Oc3ccccc32)cc1 (stereo not drawn) 1.05 fold
Cc1ccccc1NC(=O)CC1C(=O)Nc2ccccc2N1CC(=O)N(C)C1CCS(=O)(=O)C1 (stereo not drawn) 1.14 fold
CCC(=O)c1ccc(OCC(=O)OC(C)C(=O)Nc2c(C)n(C)n(-c3ccccc3)c2=O)cc1 (stereo not drawn) 1.08 fold
COc1ccc(S(=O)(=O)N2CCCCC2)cc1NC(=O)C1CSC2(C)CCC(=O)N12 (stereo not drawn) 1.1 fold
COc1ccc(CNC(=O)Cn2c(=O)n(CCC(=O)N3CCCCC3)c(=O)c3sccc32)cc1 1.15 fold
